From PubChem BioAssay (NCATS)
Inconclusive results are not listed. Activity calls are given as the source filed them. The call rests on the fitted dose curve; in most records, active means well fitted curve in the direction sought with a large enough effect; inconclusive means small, poorly fitted or top-dose-only effect, or another doubt; inactive means no such curve, though single readings can be large; an effect the other way counts as inactive or inconclusive.

What was measured:
[1] = qHTS of pediatric cancer cell lines to identify multiple opportunities for drug repurposing: Confirmatory screen for U-2 OS cells (AID 1347122); conditions: U-2 OS osteosarcoma cell viability; series mostly up to 45.9 µM; further: nearly all actives have a fitted effect of over 65% in size; further: potency means the concentration at half of the fitted maximal effect
Method in brief: (§1)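 Cells (500-1,000/well) in growth media were settled 5 h at 37 degrees C, then given compounds for 48 h. Viability was read as CellTiter-Glo luminescence. Primary runs used MIPE at 11 points (0.78 nM-46 µM) and NPC at 8 points (0.59 nM-46 µM); follow-ups used 11 points.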

[2] = qHTS of pediatric cancer cell lines to identify multiple opportunities for drug repurposing: Confirmatory screen for Rh41 cells (AID 1347123); conditions: Rh41 rhabdomyosarcoma cells, viability/cytotoxicity qHTS; series mostly up to 45.9 µM;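 further: potency means the concentration at half of the fitted maximal effect; 48 h compound exposure; nearly all actives have a fitted effect of over 60% in size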
Method in brief: as §1

[3] = qHTS of pediatric cancer cell lines to identify multiple opportunities for drug repurposing: Confirmatory screen for Rh18 cells (AID 1347125); conditions: Rh18 rhabdomyosarcoma cells, viability; series mostly up to 45.9 µM; further: nearly all actives have a fitted effect of over 55% in size; further: potency means the concentration at half of the fitted maximal effect
Method in brief: as §1

[4] = qHTS of pediatric cancer cell lines to identify multiple opportunities for drug repurposing: Confirmatory screen for Saos-2 cells (AID 1347127); conditions: Saos-2 osteosarcoma cell viability; series mostly up to 45.9 µM; further: nearly all actives have a fitted effect of over 60% in size; further: potency means the concentration at half of the fitted maximal effect
Method in brief: as §1

[5] = qHTS of pediatric cancer cell lines to identify multiple opportunities for drug repurposing: Confirmatory screen for OHS-50 cells (AID 1347128); conditions: OHS-50 osteosarcoma cells viability; series mostly up to 45.9 µM;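 further: compound exposure lasted 48 h at 37 degrees C; nearly all actives have a fitted effect of over 55% in size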; further: potency means the concentration at half of the fitted maximal effect
Method in brief: as §1

[6] = qHTS of pediatric cancer cell lines to identify multiple opportunities for drug repurposing: Confirmatory screen for SK-N-SH cells (AID 1347129); conditions: SK-N-SH neuroblastoma cell viability; series mostly up to 46.1 µM;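 further: potency means the concentration at half of the fitted maximal effect; cells exposed to compound for 48 h before viability read; nearly all actives have a fitted effect of over 60% in size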
Method in brief: as §1

Furin (Homo sapiens) = Furin (Homo sapiens) (UniProt P09958); experiment: Furin counterscreen qHTS for Zika virus inhibitors (AID 1347149); conditions: furin enzymatic counterscreen, fluorogenic substrate; series mostly up to 57.5 µM;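 further: purified recombinant full-length human furin enzyme at 5 nM; fluorescence gain from furin cutting a BOC-RVRR-AMC peptide substrate over 15 min; top concentration of the series differs between compounds; nearly all actives have a fitted effect of over 70% in size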
Furin (Homo sapiens), sequence (P09958 whole entry, looked up): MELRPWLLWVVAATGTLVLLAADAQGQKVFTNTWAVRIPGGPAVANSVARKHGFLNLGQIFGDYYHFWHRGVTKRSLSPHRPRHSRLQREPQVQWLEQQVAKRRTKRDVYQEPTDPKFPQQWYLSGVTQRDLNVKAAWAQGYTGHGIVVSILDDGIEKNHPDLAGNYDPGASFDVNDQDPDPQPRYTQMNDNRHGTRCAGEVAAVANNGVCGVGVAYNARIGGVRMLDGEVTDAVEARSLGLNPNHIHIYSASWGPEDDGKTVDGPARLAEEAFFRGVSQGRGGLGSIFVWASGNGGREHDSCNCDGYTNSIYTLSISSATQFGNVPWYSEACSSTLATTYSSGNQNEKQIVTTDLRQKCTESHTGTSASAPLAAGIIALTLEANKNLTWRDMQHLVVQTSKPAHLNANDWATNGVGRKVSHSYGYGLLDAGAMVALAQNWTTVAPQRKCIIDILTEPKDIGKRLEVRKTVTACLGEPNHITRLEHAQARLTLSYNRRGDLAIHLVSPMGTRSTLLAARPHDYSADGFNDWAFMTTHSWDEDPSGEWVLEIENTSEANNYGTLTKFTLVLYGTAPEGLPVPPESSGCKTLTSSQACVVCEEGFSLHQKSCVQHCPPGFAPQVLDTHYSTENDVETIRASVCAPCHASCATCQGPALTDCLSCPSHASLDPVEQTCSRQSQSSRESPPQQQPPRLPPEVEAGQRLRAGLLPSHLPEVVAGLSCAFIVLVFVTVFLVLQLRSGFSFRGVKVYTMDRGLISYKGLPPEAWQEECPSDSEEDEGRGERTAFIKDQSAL
Method in brief: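 Counterscreen measures cleavage of 2 microM BOC-RVRR-AMC, below its ~15 microM Km, by 5 nM full-length human furin at pH 7.0 after a 15-min compound preincubation. Inhibition derives from the 15-min fluorescence increase at 37C.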

[7] = qHTS of pediatric cancer cell lines to identify multiple opportunities for drug repurposing: Confirmatory screen for RD cells (AID 1347124); conditions: RD rhabdomyosarcoma cell viability; series mostly up to 45.9 µM;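 further: cells exposed to compound for 48 h before viability readout; nearly all actives have a fitted effect of over 65% in size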; further: potency means the concentration at half of the fitted maximal effect
Method in brief: as §1

[8] = qHTS of pediatric cancer cell lines to identify multiple opportunities for drug repurposing: Confirmatory screen for Rh30 cells (AID 1347126); conditions: Rh30 rhabdomyosarcoma cell viability; series mostly up to 45.9 µM; further: nearly all actives have a fitted effect of over 55% in size; further: potency means the concentration at half of the fitted maximal effect
Method in brief: as §1

[9] = test system: Zika virus NS2B-NS3 protease (unlinked); experiment: Optimization of GU AMC qHTS for Zika virus inhibitors: Unlinked NS2B-NS3 protease assay (AID 1347151); conditions: recombinant ZIKV NS2B-NS3 protease, fluorogenic AMC substrate; series mostly up to 52.5 µM; further: nearly all actives have a fitted effect of over 80% in size
Method in brief: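 Noncovalent NS2B hydrophilic domain–NS3 protease complex (25 nM final) in 10 mM Tris-HCl pH 8.0, 0.01% Tween 20; AMC substrate, room temperature 15 min (~20% conversion); fluorescence change normalized, 4-parameter Hill fit.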

Which Potency [1] does the source give for `CN[C@@H]1C[C@H]2O[C@@](C)([C@H]1OC)n1c3ccccc3c3c4c(c5c6ccccc6n2c5c31)C(=O)N[C@H]4O` here?
Its Potency is 369 nM (active).

What about the Potency [2] of the same molecule?
Its Potency is 1040 nM (active).

What about the Potency [3] of the same molecule?
The Potency was 1470 nM (active).

What about the Potency [4] of the same molecule?
The Potency was 585 nM (active).

What about the Potency [5] of the same molecule?
The Potency was 585 nM (active).

And the Potency [6]?
Its Potency is 332 nM (active).

And the Potency (Furin (Homo sapiens))?
The Potency was “inactive”.

For `NC(=O)Nc1cc(-c2ccc(CN3CCOCC3)cc2)sc1C(N)=O`, which Potency [1] is on record?
Its Potency is 11700 nM (active).

What about the Potency [2] of the same molecule?
The Potency was 13100 nM (active).

And the Potency [4]?
The Potency was 13100 nM (active).

What about the Potency [6] of the same molecule?
The Potency was 14800 nM (active).

Which results are given for `Cn1cc(-c2cnn3c(N)c(Br)c([C@H]4CCCNC4)nc23)cn1`?
Potency [1]: 2930 nM (active); Potency [2]: 23300 nM (active); Potency [7]: inactive; Potency [3]: inactive; Potency [8]: 3690 nM (active); Potency [6]: 18700 nM (active)

For `CC(C)(N)c1ccc(-c2nc3ccccc3nc2-c2ccccc2)cc1`, which Potency [1] is on record?
The Potency was “inactive”.

What about the Potency [7] of the same molecule?
The Potency was “inactive”.

And the Potency [3]?
The Potency was 1650 nM (active).

What about the Potency [8] of the same molecule?
Its Potency is “inactive”.

What about the Potency [4] of the same molecule?
The Potency was 737 nM (active).

And the Potency [5]?
Its Potency is 369 nM (active).

Which results are given for `CCC(C(=O)O)C1CCC(C)C(C(C)C(O)C(C)C(=O)C(CC)C2OC3(C=CC(O)[C@@]4(CC[C@](C)(C5CC[C@@](O)(CC)C(C)O5)O4)O3)C(C)CC2C)O1` (some centres undefined)?
Potency [1]: 7370 nM (active); Potency [2]: 1470 nM (active); Potency [8]: 18500 nM (active); Potency [5]: 369 nM (active); Potency [6]: 5900 nM (active)

For `COc1cc2c(cc1OC)[C@@H]1C(=O)c3ccc4c(c3O[C@@H]1CO2)C=CC(C)(C)O4`, which Potency [1] is on record?
Its Potency is 329 nM (active).

And the Potency [2]?
The Potency was 13100 nM (active).

And the Potency [8]?
The Potency was 1850 nM (active).

What about the Potency [4] of the same molecule?
Its Potency is 3690 nM (active).

And the Potency [5]?
The Potency was “inactive”.

With `C=CCNC1=C2C[C@@H](C)C[C@H](OC)[C@@H](O)[C@@H](C)C=C(C)[C@H](OC(N)=O)[C@@H](OC)C=CC=C(C)C(=O)NC(=CC1=O)C2=O` as the molecule, how does the Potency [1] read?
Its Potency is 414 nM (active).

And the Potency [2]?
Its Potency is 737 nM (active).

And the Potency [7]?
The Potency was 131 nM (active).

And the Potency [3]?
The Potency was 585 nM (active).

What about the Potency [8] of the same molecule?
The Potency was 4140 nM (active).

What about the Potency [5] of the same molecule?
Its Potency is 11700 nM (active).

What about the Potency [6] of the same molecule?
The Potency was 1870 nM (active).

Which Potency [1] does the source give for `O=C1NC(=O)C(=Cc2ccc3nccc(-c4ccncc4)c3c2)S1` here?
Its Potency is 2610 nM (active).

What about the Potency [2] of the same molecule?
Its Potency is 2610 nM (active).

And the Potency [7]?
The Potency was 7370 nM (active).

What about the Potency [8] of the same molecule?
Its Potency is 6570 nM (active).

What about the Potency [4] of the same molecule?
Its Potency is 2930 nM (active).

What about the Potency [5] of the same molecule?
Its Potency is 7370 nM (active).

What about the Potency [6] of the same molecule?
Its Potency is 4180 nM (active).

Which Potency [1] does the source give for `CS[C@H]1SC[C@@H]2C(=O)N(C)[C@H](C(C)C)C(=O)OC[C@H](NC(=O)c3cnc4ccccc4n3)C(=O)N[C@H](C)C(=O)N(C)[C@@H]1C(=O)N(C)[C@H](C(C)C)C(=O)OC[C@H](NC(=O)c1cnc3ccccc3n1)C(=O)N[C@H](C)C(=O)N2C` here?
The Potency was 20.8 nM (active).

What about the Potency [2] of the same molecule?
The Potency was 5.9 nM (active).

And the Potency [3]?
Its Potency is “inactive”.

What about the Potency [4] of the same molecule?
The Potency was “inactive”.

What about the Potency [5] of the same molecule?
The Potency was 14.7 nM (active).

What about the Potency [6] of the same molecule?
The Potency was 13.2 nM (active).

With `CCCCCCCCc1ccc(CCC(N)(CO)CO)cc1` as the molecule, how does the outcome [9] read?
Its outcome is “inactive”.
